Measured values reported in the supplement of paper PMC6992640.

Test system: UCD52 (cells of a triple-negative basal-like breast cancer xenograft)
Assay: cell viability of combination (% of vehicle); higher = less cytotoxic
Conditions: 1 µM; 72 h; partner dose: 10 nM
Method: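 PDX cells were treated for 72 h with each drug at 1 µM plus afatinib (10 nM; 1 µM for WHIM30). Luciferase viability is expressed as percent of vehicle.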

Row | Compound | cell viability of combination
1 | CC(C)CC(NC(=O)C(CCc1ccccc1)NC(=O)CN1CCOCC1)C(=O)NC(Cc1ccccc1)C(=O)NC(CC(C)C)C(=O)C1(C)CO1 (stereo not given) [Carfilzomib (PR-171)] + CN(C)C/C=C/C(=O)Nc1cc2c(Nc3ccc(F)c(Cl)c3)ncnc2cc1O[C@H]1CCOC1 [Afatinib] | 13.1
2 | CCCCCCCCOc1ccccc1C(=O)Nc1ccc(C(=O)OCC[N+](C)(CC)CC)cc1.[Br-] [Otilonium Bromide] + CN(C)C/C=C/C(=O)Nc1cc2c(Nc3ccc(F)c(Cl)c3)ncnc2cc1O[C@H]1CCOC1 [Afatinib] | 78.6
3 | COc1cc2c(Oc3ccc4[nH]c(C)cc4c3F)ncnc2cc1OCCCN1CCCC1 [Cediranib (AZD217)] + CN(C)C/C=C/C(=O)Nc1cc2c(Nc3ccc(F)c(Cl)c3)ncnc2cc1O[C@H]1CCOC1 [Afatinib] | 24.5
4 | COc1ncc(-c2ccc3nccc(-c4ccnnc4)c3c2)cc1NS(=O)(=O)c1ccc(F)cc1F + CN(C)C/C=C/C(=O)Nc1cc2c(Nc3ccc(F)c(Cl)c3)ncnc2cc1O[C@H]1CCOC1 [Afatinib] | 15.8
5 | CC(O)C(=O)O.CC(O)C(=O)O.CN1CCN(c2ccc3c(c2)NC(=C2C(=O)N=c4cccc(F)c4=C2N)N3)CC1 [Dovitinib Dilactic acid] + CN(C)C/C=C/C(=O)Nc1cc2c(Nc3ccc(F)c(Cl)c3)ncnc2cc1O[C@H]1CCOC1 [Afatinib] | 56.7
6 | CC(C)(C)c1ccc(C(O)CCCN2CCC(C(O)(c3ccccc3)c3ccccc3)CC2)cc1 (stereo not given) [Terfenadine] + CN(C)C/C=C/C(=O)Nc1cc2c(Nc3ccc(F)c(Cl)c3)ncnc2cc1O[C@H]1CCOC1 [Afatinib] | 59.1
7 | COCCn1c2c([n+](Cc3cnccn3)c1C)C(=O)c1ccccc1C2=O.[Br-] + CN(C)C/C=C/C(=O)Nc1cc2c(Nc3ccc(F)c(Cl)c3)ncnc2cc1O[C@H]1CCOC1 [Afatinib] | 15.2
8 | Cl.Clc1ccccc1CN1CCc2sccc2C1 [Ticlopidine HCl] + CN(C)C/C=C/C(=O)Nc1cc2c(Nc3ccc(F)c(Cl)c3)ncnc2cc1O[C@H]1CCOC1 [Afatinib] | 75.9
9 | C[C@H]1O[C@@H](O[C@H]2[C@@H](O)C[C@H](O[C@H]3[C@@H](O)C[C@H](O[C@H]4CC[C@@]5(C)[C@H](CC[C@@H]6[C@@H]5C[C@@H](O)[C@]5(C)[C@@H](C7=CC(=O)OC7)CC[C@]65O)C4)O[C@@H]3C)O[C@@H]2C)C[C@H](O)[C@@H]1O [Digoxin] + CN(C)C/C=C/C(=O)Nc1cc2c(Nc3ccc(F)c(Cl)c3)ncnc2cc1O[C@H]1CCOC1 [Afatinib] | 19.5
10 | O=C(NC1CCN(CCCCC2(C(=O)NCC(F)(F)F)c3ccccc3-c3ccccc32)CC1)c1ccccc1-c1ccc(C(F)(F)F)cc1 [Lomitapide] + CN(C)C/C=C/C(=O)Nc1cc2c(Nc3ccc(F)c(Cl)c3)ncnc2cc1O[C@H]1CCOC1 [Afatinib] | 43.9
11 | CC1=CC(=O)c2ccccc2C1=O [Menadione] + CN(C)C/C=C/C(=O)Nc1cc2c(Nc3ccc(F)c(Cl)c3)ncnc2cc1O[C@H]1CCOC1 [Afatinib] | 74.6
12 | CC(NCCCc1cccc(C(F)(F)F)c1)c1cccc2ccccc12 (stereo not given) [Cinacalcet] + CN(C)C/C=C/C(=O)Nc1cc2c(Nc3ccc(F)c(Cl)c3)ncnc2cc1O[C@H]1CCOC1 [Afatinib] | 59.9
13 | O=C1C=CC=CC1=C1NC(=C2C=CC=CC2=O)N(c2ccc(C(=O)O)cc2)N1 [Deferasirox] + CN(C)C/C=C/C(=O)Nc1cc2c(Nc3ccc(F)c(Cl)c3)ncnc2cc1O[C@H]1CCOC1 [Afatinib] | 68.2
14 | COC(=O)NC(C(=O)N1CCCC1c1ncc(-c2ccc(-c3ccc(-c4cnc(C5CCCN5C(=O)C(NC(=O)OC)C(C)C)[nH]4)cc3)cc2)[nH]1)C(C)C (stereo not given) + CN(C)C/C=C/C(=O)Nc1cc2c(Nc3ccc(F)c(Cl)c3)ncnc2cc1O[C@H]1CCOC1 [Afatinib] | 59.1
15 | CC(C)CC(NC(=O)CNC(=O)c1cc(Cl)ccc1Cl)B(O)O (stereo not given) + CN(C)C/C=C/C(=O)Nc1cc2c(Nc3ccc(F)c(Cl)c3)ncnc2cc1O[C@H]1CCOC1 [Afatinib] | 18.1
16 | CC(C)(C)c1ccc(C(=O)CCCN2CCC(OC(c3ccccc3)c3ccccc3)CC2)cc1 [Ebastine] + CN(C)C/C=C/C(=O)Nc1cc2c(Nc3ccc(F)c(Cl)c3)ncnc2cc1O[C@H]1CCOC1 [Afatinib] | 70.1
17 | CC[C@@]1(O)C(=O)OCc2c1cc1n(c2=O)Cc2cc3c(CN(C)C)c(O)ccc3nc2-1.Cl [Topotecan HCl] + CN(C)C/C=C/C(=O)Nc1cc2c(Nc3ccc(F)c(Cl)c3)ncnc2cc1O[C@H]1CCOC1 [Afatinib] | 66.5
18 | C=CC(=O)N1CCC(Oc2cc3c(Nc4ccc(Cl)c(Cl)c4F)ncnc3cc2OC)CC1 [Poziotinib] + CN(C)C/C=C/C(=O)Nc1cc2c(Nc3ccc(F)c(Cl)c3)ncnc2cc1O[C@H]1CCOC1 [Afatinib] | 27.6
19 | CSc1ccc2c(c1)N(CCC1CCCCN1C)c1ccccc1S2.Cl (stereo not given) [Thioridazine HCl] + CN(C)C/C=C/C(=O)Nc1cc2c(Nc3ccc(F)c(Cl)c3)ncnc2cc1O[C@H]1CCOC1 [Afatinib] | 58.1
20 | O=C(NN=Cc1ccc([N+](=O)[O-])o1)c1ccc(O)cc1 [Nifuroxazide] + CN(C)C/C=C/C(=O)Nc1cc2c(Nc3ccc(F)c(Cl)c3)ncnc2cc1O[C@H]1CCOC1 [Afatinib] | 79.4

Row | Compound | cell viability of combination
21 | CCOC(=O)C1=C(COCCN)NC(C)=C(C(=O)OC)C1c1ccccc1Cl.O=S(=O)(O)c1ccccc1 (stereo not given) [Amlodipine Besylate] + CN(C)C/C=C/C(=O)Nc1cc2c(Nc3ccc(F)c(Cl)c3)ncnc2cc1O[C@H]1CCOC1 [Afatinib] | 83.6
22 | CCOc1cc2ncc(C#N)c(Nc3ccc(F)c(Cl)c3)c2cc1NC(=O)C=CCN(C)C [Pelitinib (EKB-569)] + CN(C)C/C=C/C(=O)Nc1cc2c(Nc3ccc(F)c(Cl)c3)ncnc2cc1O[C@H]1CCOC1 [Afatinib] | 28.6
23 | O=C(C=Cn1cnc(-c2cc(C(F)(F)F)cc(C(F)(F)F)c2)n1)NNc1cnccn1 + CN(C)C/C=C/C(=O)Nc1cc2c(Nc3ccc(F)c(Cl)c3)ncnc2cc1O[C@H]1CCOC1 [Afatinib] | 52.2
24 | CC(C)C(=O)OCC(=O)[C@@]12O[C@H](C3CCCCC3)O[C@@H]1C[C@H]1[C@@H]3CCC4=CC(=O)C=C[C@]4(C)[C@H]3[C@@H](O)C[C@@]12C [Ciclesonide] + CN(C)C/C=C/C(=O)Nc1cc2c(Nc3ccc(F)c(Cl)c3)ncnc2cc1O[C@H]1CCOC1 [Afatinib] | 99.5
25 | Cl.Nc1ccn(C2OC(CO)C(O)C2O)c(=O)n1 (stereo not given) [Cytarabine hydrochloride] + CN(C)C/C=C/C(=O)Nc1cc2c(Nc3ccc(F)c(Cl)c3)ncnc2cc1O[C@H]1CCOC1 [Afatinib] | 72.2
26 | COC(=O)C1=C(C)NC(C)=C(C(=O)OCCN(C)Cc2ccccc2)C1c1cccc([N+](=O)[O-])c1.Cl (stereo not given) [Nicardipine HCl] + CN(C)C/C=C/C(=O)Nc1cc2c(Nc3ccc(F)c(Cl)c3)ncnc2cc1O[C@H]1CCOC1 [Afatinib] | 69.6
27 | Cl.OC(c1cc(C(F)(F)F)nc2c(C(F)(F)F)cccc12)C1CCCCN1 (stereo not given) [Mefloquine hydrochloride] + CN(C)C/C=C/C(=O)Nc1cc2c(Nc3ccc(F)c(Cl)c3)ncnc2cc1O[C@H]1CCOC1 [Afatinib] | 50.3
28 | O=C(O)c1cc(O)c(O)c(O)c1 [Gallic acid] + CN(C)C/C=C/C(=O)Nc1cc2c(Nc3ccc(F)c(Cl)c3)ncnc2cc1O[C@H]1CCOC1 [Afatinib] | 73.6
29 | C#Cc1cccc(Nc2ncnc3cc(OCCOC)c(OCCOC)cc23)c1 [Erlotinib] + CN(C)C/C=C/C(=O)Nc1cc2c(Nc3ccc(F)c(Cl)c3)ncnc2cc1O[C@H]1CCOC1 [Afatinib] | 55
30 | Clc1ccc(C(Cn2ccnc2)OCc2ccsc2Cl)c(Cl)c1 (stereo not given) [Tioconazole] + CN(C)C/C=C/C(=O)Nc1cc2c(Nc3ccc(F)c(Cl)c3)ncnc2cc1O[C@H]1CCOC1 [Afatinib] | 81.8
31 | CCN(CC)CCNC(=O)c1c(C)[nH]c(C=C2C(=O)Nc3ccc(F)cc32)c1C.O=C(O)CC(O)C(=O)O [Sunitinib malate] + CN(C)C/C=C/C(=O)Nc1cc2c(Nc3ccc(F)c(Cl)c3)ncnc2cc1O[C@H]1CCOC1 [Afatinib] | 43.6
32 | CS(=O)(=O)O.Cc1c(O)cccc1C(=O)NC(CSc1ccccc1)C(O)CN1CC2CCCCC2CC1C(=O)NC(C)(C)C (stereo not given) [Nelfinavir Mesylate] + CN(C)C/C=C/C(=O)Nc1cc2c(Nc3ccc(F)c(Cl)c3)ncnc2cc1O[C@H]1CCOC1 [Afatinib] | 47.9
33 | CC(=O)c1cc2c(o1)C(=O)c1ccccc1C2=O [Napabucasin] + CN(C)C/C=C/C(=O)Nc1cc2c(Nc3ccc(F)c(Cl)c3)ncnc2cc1O[C@H]1CCOC1 [Afatinib] | 17.4
34 | CNC(=O)c1cc(Oc2ccc(NC(=O)Nc3ccc(Cl)c(C(F)(F)F)c3)cc2)ccn1.Cc1ccc(S(=O)(=O)O)cc1 [Sorafenib Tosylate] + CN(C)C/C=C/C(=O)Nc1cc2c(Nc3ccc(F)c(Cl)c3)ncnc2cc1O[C@H]1CCOC1 [Afatinib] | 42.3
35 | CC(=O)C1(O)Cc2c(O)c3c(c(O)c2C(OC2CC(N)C(O)C(C)O2)C1)C(=O)c1ccccc1C3=O.Cl (stereo not given) [Idarubicin HCl] + CN(C)C/C=C/C(=O)Nc1cc2c(Nc3ccc(F)c(Cl)c3)ncnc2cc1O[C@H]1CCOC1 [Afatinib] | 24.3
36 | C#Cc1cccc(Nc2ncnc3cc(OCCOC)c(OCCOC)cc23)c1.Cl [Erlotinib Hydrochloride] + CN(C)C/C=C/C(=O)Nc1cc2c(Nc3ccc(F)c(Cl)c3)ncnc2cc1O[C@H]1CCOC1 [Afatinib] | 54.5
37 | COc1cc(Nc2c(C#N)cnc3cc(OCCCN4CCN(C)CC4)c(OC)cc23)c(Cl)cc1Cl [Bosutinib (SKI-606)] + CN(C)C/C=C/C(=O)Nc1cc2c(Nc3ccc(F)c(Cl)c3)ncnc2cc1O[C@H]1CCOC1 [Afatinib] | 25.9
38 | Cl.Fc1ccc(C2CCNCC2COc2ccc3c(c2)OCO3)cc1 (stereo not given) [Paroxetine HCl] + CN(C)C/C=C/C(=O)Nc1cc2c(Nc3ccc(F)c(Cl)c3)ncnc2cc1O[C@H]1CCOC1 [Afatinib] | 60.4
39 | CS(=O)(=O)CCNCc1ccc(-c2ccc3ncnc(Nc4ccc(OCc5cccc(F)c5)c(Cl)c4)c3c2)o1.Cc1ccc(S(=O)(=O)O)cc1.Cc1ccc(S(=O)(=O)O)cc1 [Lapatinib Ditosylate] + CN(C)C/C=C/C(=O)Nc1cc2c(Nc3ccc(F)c(Cl)c3)ncnc2cc1O[C@H]1CCOC1 [Afatinib] | 41.5
40 | CNC(=O)c1cc(Oc2ccc(NC(=O)Nc3ccc(Cl)c(C(F)(F)F)c3)c(F)c2)ccn1.Cl [Regorafenib hydrochloride] + CN(C)C/C=C/C(=O)Nc1cc2c(Nc3ccc(F)c(Cl)c3)ncnc2cc1O[C@H]1CCOC1 [Afatinib] | 53.3
